Screening results deposited in PubChem BioAssay by National Center for Advancing Translational Sciences (NCATS).
IL-1B inflam inh – inflammasome signaling inhibition, IL-1 beta readout; 4.7% of 360,000 active; THP-1 LPS/ATP IL-1B secretion, AlphaLISA, 16 h; active compounds read low; activity change, % at 57.5 µM; AID 743279; in the data active means activity change below about -50%; inconclusive means mostly about -30% to -49%; further: on the % scale 0 is the no-effect control and ±100 the full control effect
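THP-1 cells pretreated 1 hr with compounds (up to 57.5 uM final), then stimulated with LPS (250 ng/mL final) plus ATP (1.25 mM final); secreted IL-1B measured by AlphaLISA after 16 hr, decreased signal indicating inhibition.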
Gal4-VP16 FLuc – Gal4-VP16 reporter inhibition counter-screen. Drosophila S2 Gal4-VP16 UAS-luciferase, luminescence, 20 h. Potency, µM (titrated, usually from 53.6 µM), without a hit: at the highest dose activity, negative = inhibition, hits mostly inhibitors. 3.5% of 310,000 active. AID 2546;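 further: Gal4-VP16 expression switched on by copper sulfate through the metallothionein promoter; potency means the concentration at half of the fitted maximal effect; on the % scale 0 is the no-effect control and ±100 the full control effect; nearly all actives have a fitted effect of over 50% in size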
RORgamma inh – blocks mouse ROR gamma transcriptional activity; Potency, µM (titrated, usually from 53.6 µM), for inactives: at the top dose activity change, negative = inhibition, most hits filed as inhibitors; P51450; AID 2551; 5.4% of 310,000 active; Drosophila S2 Gal4-RORgamma UAS-luciferase reporter, 20 h; further: potency means the concentration at half of the fitted maximal effect; on the % scale 0 is the no-effect control and ±100 the full control effect; nearly all actives have a fitted effect of over 60% in size
Target sequence (P51450 whole entry, looked up, the tested form may be a part): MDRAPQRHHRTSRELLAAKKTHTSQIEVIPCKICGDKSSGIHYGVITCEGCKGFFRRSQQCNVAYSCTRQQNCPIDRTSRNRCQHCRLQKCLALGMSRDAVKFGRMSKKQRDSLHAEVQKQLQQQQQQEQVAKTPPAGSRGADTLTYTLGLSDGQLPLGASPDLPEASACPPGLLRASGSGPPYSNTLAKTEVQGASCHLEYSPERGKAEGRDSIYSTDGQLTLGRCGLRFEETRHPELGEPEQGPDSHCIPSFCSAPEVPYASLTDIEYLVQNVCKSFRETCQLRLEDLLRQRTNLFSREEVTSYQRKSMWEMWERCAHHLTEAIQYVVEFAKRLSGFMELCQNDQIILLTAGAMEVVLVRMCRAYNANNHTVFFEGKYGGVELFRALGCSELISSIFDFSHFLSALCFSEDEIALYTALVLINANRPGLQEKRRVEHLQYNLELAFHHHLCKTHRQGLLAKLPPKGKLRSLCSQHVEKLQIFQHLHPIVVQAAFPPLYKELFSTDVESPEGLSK
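Stable Schneider cell line, Gal4 DNA-binding domain fused to ROR gamma, UAS-luciferase. Cmpd 1 hr RT → CuSO4 700 uM final → 20 hr RT → luciferase reagent 10 min → luminescence.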
SW480 rereplic – inducers of DNA re-replication in SW480 colon cancer cells | 1.8% of 340,000 active | AID 624297 | SW480 DNA re-replication, Hoechst DNA content imaging, 48 h | Potency, µM (top dose mostly 46.1 µM), for the others: at the highest dose re-replication activation, actives largely listed as activators; further: potency means the concentration at half of the fitted maximal effect; % of control where 0% means no effect; nearly all actives have a fitted effect of over 55% in size
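Quantitative HTS format with DMSO vehicle controls; 48 hr drug incubation at 37 C, then 40 min Hoechst staining and scanning imager measurement at 405 nm excitation.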
MCF10A rerep – induces DNA re-replication in MCF 10a normal breast cells; MCF 10A DNA re-replication, Hoechst nuclear intensity, 48 h; Potency, µM (highest dose often 46.1 µM), without a hit: at the top dose activity, positive = re-replication, actives largely listed as activators; 2.9% of 350,000 active; AID 624296; further: potency means the concentration at half of the fitted maximal effect; % of control where 0% means no effect; nearly all actives have a fitted effect of over 50% in size
Active calls of the source: *; ? = inconclusive; . = no result shown; [ ] = dose if it differs, or a comment. In the library only some 11% were active in any assay of this set; here they are far more common. Unless noted, the call rests on the fitted dose curve; in most records, active means well fitted curve in the direction sought with a large enough effect; inconclusive means small, poorly fitted or top-dose-only effect, or another doubt; inactive means no such curve, though single readings can be large; an effect the other way counts as inactive or inconclusive.

SMILES	IL-1B inflam inh	Gal4-VP16 FLuc	RORgamma inh	SW480 rereplic	MCF10A rerep
CC(=O)N1CC(C)Sc2ccc(S(=O)(=O)NCCc3cccc(C)c3)cc21 (configuration not stated)	3	?	54%	-3%	4%
COc1ccc(/C=C2\CN(Cc3ccccc3)C/C(=C\c3ccc(OC)cc3OC)C2=O)c(OC)c1	-4	9%	12%	?	?
O=C(CSc1nc2ccccc2nc1N1CCCCC1)N1CCN(c2ccccc2)CC1	-21	6%	20%	1%	4.1µM*
Cc1cc(C(=O)NN)c2cc(Br)ccc2n1	21	-10%	2%	15%	22%
CCOc1ccc2[nH]c3c(NCCc4ccc(OC)c(OC)c4)ncnc3c2c1	-96*	-22%	5%	?	?
O=C(Nc1cc(NC(=O)c2ccccc2F)ccc1Cl)c1ccccc1	5	1%	6%	?	16%
COc1cc(-c2cc(-c3ccc(O)cc3)nc(N)c2C#N)ccc1O	-65*	0%	2%	-12%	?
Cc1nc(SC2CC(=O)N(c3ccccc3)C2=O)nc2c1CCCC2 (configuration not stated)	9	2%	-11%	?	-25%
COc1cc(C(=O)OCC(=O)Nc2sccc2C(N)=O)cc(OC)c1OC	78	1%	3%	14%	?
Cc1ccc(C)c2c1[nH]c1ccccc12	15	-3%	14%	9%	?
CC(C)C[C@H](NC(=O)[C@H](Cc1ccccc1)NC(=O)CNC(=O)CNC(=O)[C@@H](N)Cc1ccc(O)cc1)C(=O)N[C@@H](CCCN=C(N)N)C(=O)N[C@@H](CCCN=C(N)N)C(=O)N[C@@H](CCC(N)=O)C(=O)N[C@@H](Cc1ccccc1)C(=O)N[C@@H](CCCCN)C(=O)N[C@H](C(=O)N[C@H](C(=O)N[C@H](C(=O)O)[C@@H](C)O)C(C)C)C(C)C	.	2%	10%	.	.
CCOC(=O)N1CCN(C(=S)NC(=O)c2ccc(F)c(F)c2)CC1	17	1µM*	0.63µM*	-21%	2%
N#Cc1c(-c2ccc(F)cc2)cc(-c2ccccc2)nc1SCC(=O)NCC(=O)O	-14	-7%	18%	16µM*	-4%
O=C(CCC(=O)N1CCN(c2ccc(Cl)c(Cl)c2)CC1)c1ccccc1	-9	-27%	27%	-2%	?
Cc1ccc(NC(=S)Nc2ccc3[nH]c(=O)[nH]c3c2)cc1	?	-23%	10µM*	-1%	7%
Cc1cccc(C(=O)NNC(=O)c2c(-c3ccccc3Cl)noc2C)c1O	-4	-26%	10µM*	?	-2%
CCC1=NN(C(=O)c2cccc(Br)c2)C(O)(c2ccc(Br)cc2)C1 (configuration not stated)	138	-14%	-7%[10 µM]	24%	?
COc1ccc(OC)c(CN2CCN(Cc3ccc(OC)c(OC)c3OC)CC2)c1	10	.	.	.	.
C=CCOC(=O)C1=C(C)NC(SCC(=O)N(CC)CC)=C(C#N)C1c1ccccc1 (configuration not stated)	-51*	-2%	23%	-2%[9.22 µM]	?
C/C(CCN1CCCCc2nc(C)c(C)cc21)=N\O[C@@H](C)CN1CCCc2nc(C)c(C)cc21	.	3%[10 µM]	16%[10 µM]	.	.
CC(C)(C)C(=O)NC1CC2CCCC(C1)N2C(=O)Nc1ccccc1 (configuration not stated)	-9	1%	-27%	-63%	-3%
CCOc1ccc(-n2c(-c3ccc(OC)cc3)c[n+]3c2CCCCC3)cc1	-70*	2µM*	11µM*	?	-4%
O=C(CSCC(=O)Nc1ccccc1)N/N=C/c1c(O)ccc2ccccc12	108	3.5µM*	1µM*	?	?
COc1ccc(CNC(=O)COC(=O)c2ccc(S(=O)(=O)N3CCOCC3)cc2)cc1	2	.	.	18%	-1%
CCc1nc2ccc(C(=O)NCc3ccccc3OC)cn2c1N(CC)Cc1cccc(Br)c1	-21	.	.	.	.
COc1ccc(Br)cc1C1Nc2ccccc2C(=O)N1NC(=O)c1ccncc1 (configuration not stated)	1	-3%	17%	-3%	-7%
O=C(NCCC(=O)N1CCN(c2ccccc2O)CC1)c1ccc(Br)cc1	-8	.	.	-2%	4%
